# Test results reported in PubChem BioAssay AID602143 (Vanderbilt Specialized Chemistry Center, 2011).
# A number with no mark means an inactive call. Calls of active or inactive are those of the source. Rule as the data show it: active = remaining activity below about 50%; inactive = the rest.
# Target: Phospholipase D2 (Homo sapiens) (UniProt O14939)
# Test: cellular phospholipase D2 activity inhibition – cell-based, HEK293, single concentration (AID 602143);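 also: tested at 200 nM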
# Settings: HEK293 cellular PLD2 activity, percent of control; stronger effect = lower value
# Chain of Phospholipase D2 (Homo sapiens) (O14939 whole entry, looked up): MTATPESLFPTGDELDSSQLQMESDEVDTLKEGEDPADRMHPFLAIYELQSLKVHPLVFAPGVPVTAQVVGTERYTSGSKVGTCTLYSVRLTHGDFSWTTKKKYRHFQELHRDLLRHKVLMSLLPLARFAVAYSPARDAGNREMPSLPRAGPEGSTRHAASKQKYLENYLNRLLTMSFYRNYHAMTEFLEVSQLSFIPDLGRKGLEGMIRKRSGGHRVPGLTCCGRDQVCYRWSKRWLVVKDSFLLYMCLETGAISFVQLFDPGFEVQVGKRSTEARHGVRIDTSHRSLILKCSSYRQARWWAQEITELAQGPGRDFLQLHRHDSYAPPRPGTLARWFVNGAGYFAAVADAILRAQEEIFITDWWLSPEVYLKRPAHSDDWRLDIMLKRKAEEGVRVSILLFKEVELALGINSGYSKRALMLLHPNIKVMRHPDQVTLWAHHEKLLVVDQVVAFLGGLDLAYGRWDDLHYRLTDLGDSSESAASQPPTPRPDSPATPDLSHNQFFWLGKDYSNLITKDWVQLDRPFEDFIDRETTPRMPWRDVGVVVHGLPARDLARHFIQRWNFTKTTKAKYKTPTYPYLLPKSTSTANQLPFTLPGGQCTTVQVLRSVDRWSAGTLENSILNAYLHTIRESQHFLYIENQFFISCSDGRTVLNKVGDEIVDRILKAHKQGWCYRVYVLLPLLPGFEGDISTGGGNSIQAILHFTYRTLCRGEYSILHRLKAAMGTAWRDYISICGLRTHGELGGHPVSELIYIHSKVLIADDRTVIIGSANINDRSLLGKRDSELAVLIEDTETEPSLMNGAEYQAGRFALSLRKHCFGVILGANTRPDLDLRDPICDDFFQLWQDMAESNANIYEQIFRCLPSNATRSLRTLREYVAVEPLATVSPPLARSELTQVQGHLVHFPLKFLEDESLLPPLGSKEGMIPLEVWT
# Chain of Phospholipase D2 (Homo sapiens) (O14939 whole entry, looked up): as above
row,Structure (SMILES),remaining activity
1,O=C(C1C[C@@H]1c1ccccc1)N1CCC(n2c(=O)[nH]c3cc(Cl)ccc32)CC1 (stereo partly drawn),72.5%
2,O=C(NCCN1CCN(c2ccncc2)CC1)c1ccc2ccccc2c1,110%
3,O=C(N[C@@H](Cc1ccccc1)CN1CCC(n2c(=O)[nH]c3ccccc32)CC1)c1ccc2ccccc2c1,96.7%
4,O=C(NCCN1CCC(n2c(=O)[nH]c3cc(I)ccc32)CC1)c1ccc(Cl)cc1,36.7% (active)
5,C[C@@H](CN1CCC2(CCc3ccccc32)CC1)NC(=O)c1ccc2ccccc2c1,104%
6,O=C(NCCN1CCN(c2ccncc2)CC1)c1ccc(F)cc1O,112%
7,C[C@@H](CN1CCC(n2c(=O)[nH]c3cc(I)ccc32)CC1)NC(=O)c1ccc2ccccc2c1,101%
8,O=c1[nH]c2ccccc2n1C1CCN(CCNS(=O)(=O)c2ccc(F)cc2)CC1,75.9%
9,C[C@@H](CN1CCC(n2c(=O)[nH]c3ccc(F)cc32)CC1)NC(=O)c1ccc(Cl)cc1,68.3%
10,O=C(NCCN1CCC(n2nnc3ccccc32)CC1)C1CC1c1ccccc1 (stereo not drawn),78.1%
11,O=C(NCCN1CCC(n2c(=O)[nH]c3ccccc32)CC1)c1cc2ccccc2c2c1ccc1ccccc12,76.6%
12,O=C(NCCN1CCC2(CC1)CNCc1ccccc12)c1cnc2ccccc2c1,97.1%
13,C[C@@H](CN1CCC(n2c(=O)[nH]c3ccccc32)CC1)NC(=O)c1ccc2ncccc2c1,82.2%
